# Assay outcomes from PubChem BioAssay.
# TDP1 block: qHTS Assay for Inhibitors of Tyrosyl-DNA Phosphodiesterase (TDP1). recombinant TDP1, AlphaScreen DNA substrate cleavage. 350,000 compounds, 0.28% hits. Tyrosyl-DNA phosphodiesterase 1 (Homo sapiens), Q9NUW8. Potency, µM (series often up to 130 µM), inactives show top-dose activity change, negative = inhibition, usual class: inhibitors. AID 485290, 2010; further: on the % scale 0 is the no-effect control and ±100 the full control effect; nearly all actives have a fitted effect of over 40% in size
# Target sequence (Q9NUW8 whole entry, looked up): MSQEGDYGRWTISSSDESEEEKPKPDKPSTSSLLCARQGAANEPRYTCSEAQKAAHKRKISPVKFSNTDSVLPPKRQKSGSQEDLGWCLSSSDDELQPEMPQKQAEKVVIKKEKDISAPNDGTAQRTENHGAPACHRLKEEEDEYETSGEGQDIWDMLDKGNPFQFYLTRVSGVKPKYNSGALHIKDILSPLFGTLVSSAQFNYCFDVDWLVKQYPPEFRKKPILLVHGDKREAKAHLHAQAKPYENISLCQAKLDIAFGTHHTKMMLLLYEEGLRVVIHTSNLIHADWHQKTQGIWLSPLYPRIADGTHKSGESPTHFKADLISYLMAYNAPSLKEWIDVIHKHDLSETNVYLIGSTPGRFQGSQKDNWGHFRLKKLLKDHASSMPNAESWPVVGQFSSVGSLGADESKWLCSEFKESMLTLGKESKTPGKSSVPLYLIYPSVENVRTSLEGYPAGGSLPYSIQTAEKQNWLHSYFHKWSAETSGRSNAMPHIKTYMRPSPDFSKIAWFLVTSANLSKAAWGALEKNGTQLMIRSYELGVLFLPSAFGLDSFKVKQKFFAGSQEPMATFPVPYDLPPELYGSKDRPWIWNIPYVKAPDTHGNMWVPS
#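 Here, a 5' biotin and 3' phosphotyrosine-FITC DNA oligonucleotide reports Tdp1 activity: intact substrate bridges AlphaScreen beads, while cleavage leaves a 3' phosphate and drops signal. All incubations at room temperature.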
# TDP1 cell noCPT: qHTS for Inhibitors of human tyrosyl-DNA phosphodiesterase 1 (TDP1): qHTS in cells in absence of CPT; Potency, µM (doses to about 46.2 µM), without a hit: at the highest dose activity change, negative = growth inhibition, most hits filed as inhibitors; 420,000 compounds, 15% hits; AID 686978, 2013; DT40 Tdp1-/- hTDP1 cells, no CPT, ATP luminescence, 48 h; further: on the % scale 0 is the no-effect control and ±100 the full control effect; nearly all actives have a fitted effect of over 55% in size
#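 No-CPT arm: Tdp1-/-;hTDP1 DT40 cells (400/well) plus compounds, incubated ≥48 hr at 37 °C. Readout CellTiter-Glo luminescence.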
# ClpP mod: qHTS Assay for Activators of ClpP. purified B. subtilis ClpP, FRET peptide cleavage, 20 min. 340,000 compounds, 1.9% hits. Potency, µM (titrated, usually from 57.5 µM), for inactives: top-dose activity change, negative = active. ATP-dependent Clp protease proteolytic subunit (Bacillus subtilis (strain 168)), P80244; active means well fitted falling curve with a large enough effect; inconclusive means small, poorly fitted or top-dose-only effect; inactive means no such curve, though single readings can be large or run the other way; further: the source files actives as falling curves though it sought activators and does not explain the sign; nearly all actives have a fitted effect of over 65% in size
#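 Purified B. subtilis ClpP, 10 microg/mL final in Tris/HCl pH8 with KCl, BSA, glycerol and Tween-20, cleaved an Abz/nitrotyrosine-quenched decapeptide. Fluorescence (ex 320, em 430) was read at 0 and 20 min at room temperature. Delta was normalized to 5.8 microM ADEP and DMSO/no-enzyme controls.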
# DT40 TDP1 CPT: qHTS for Inhibitors of human tyrosyl-DNA phosphodiesterase 1 (TDP1): qHTS in cells in presence of CPT; chicken DT40 Tdp1-/-;hTDP1 cells + 20 nM CPT, ATP luminescence, 48 h; Potency, µM (series often up to 46.2 µM), without a hit: at the highest dose activity change, negative = growth inhibition, actives largely listed as inhibitors; 420,000 compounds, 12% hits; AID 686979, 2013; further: on the % scale 0 is the no-effect control and ±100 the full control effect; nearly all actives have a fitted effect of over 55% in size
#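 Cell growth measured by CellTiter-Glo luminescence after a minimum 48 h, 37 C compound exposure with 20 nM CPT in Tdp1-knockout DT40 cells stably expressing hTDP1, seeded 400/well; qHTS titration format.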
# * hit, by the source's call; ? = inconclusive; / = no result given. An excerpt weighted towards active compounds, which were near 17% of everything screened. Unless noted, the call rests on the fitted dose curve; in most records, active means well fitted curve in the direction sought with a large enough effect; inconclusive means small, poorly fitted or top-dose-only effect, or another doubt; inactive means no such curve, though single readings can be large; an effect the other way counts as inactive or inconclusive. Potency means the concentration at half of the fitted maximal effect.
SMILES,TDP1 block,TDP1 cell noCPT,ClpP mod,DT40 TDP1 CPT
Cc1cc2cc3c(cc2nc1SCC(=O)N1c2ccccc2CC1C)OCO3 (centres undefined),2.4%,20.6µM*,?,?
Cc1cccc(NC(=O)c2sc(-n3nc(C)c(CCC(C)C)c3C)nc2C)c1,0.5%,?,?,?
C(=N\Nc1nc(-c2ccccc2)cs1)/c1cccs1,5.2%,?,-0.4%,?
Cc1cc(C)n(-c2n[nH]c(C)c2[N+](=O)[O-])n1,0.0%,-14.8%,/,-2.4%
Cc1ccc(C2=NOC(=O)/C2=C\c2ccccc2)cc1,/,?,0.5%,?
CCCC(c1nnnn1CCc1ccccc1)N1CCN(C2CCCC2)CC1 (centres undefined),-4.1%,-18.0%,0.794µM*,-23.8%
COc1ccc(-c2cc(C3C4C=CCCC4(C)C(=O)N3Cc3ccccc3)ccc2F)cc1 (centres undefined),3.8%,/,/,/
CC1CCCN(c2c([N+](=O)[O-])c(=O)oc3ccccc23)C1 (centres undefined),6.2%,?,0.0%,15.8µM*
CC(Oc1cccc(Cl)c1)C(=O)Nc1ccccc1C(=O)N1CCCCC1 (centres undefined),4.0%,?,-11.6%,23.1µM*
CCOc1ccc(-c2cc(C(=O)NCc3cc(OC)cc(OC)c3)[nH]n2)c(C)c1,/,?,-1.5%,20.6µM*
Cc1cc(C)c(NC(=O)CSc2ccnc(=O)[nH]2)c(C)c1,0.0%,-27.9%,-0.8%,?
O=C(Cc1ccc(Cl)cc1)Nc1ccncc1,-1.2%,9.2µM*,329.3%,11.6µM*
Cc1nc(SCC(=O)c2cc3ccccc3oc2=O)c(C#N)c(-c2ccccc2)c1C(=O)Nc1ccccc1,7.9%,18.4µM*,1.7%,?
CC1=C(C(=O)Nc2ccc(C)c(C)c2)C2(CCCCCC2)OC1=O,2.5%,?,6.6%,14.6µM*
c1ccc(-c2nnc3nc(N4CCCCC4)nc(N4CCCCC4)n23)cc1,/,14.6µM*,-6.7%,18.4µM*
Cc1ccc(-c2noc(CCC(=O)Nc3ccc(F)cc3Cl)n2)cc1,-2.5%,?,-0.7%,-2.4%
CC(C)C(=O)N1CCN(c2ccccc2NC(=O)c2ccc([N+](=O)[O-])o2)CC1,/,?,-0.6%,16.4µM*
COc1cccc(C(=O)NC2CCCc3ccccc32)c1OC (centres undefined),/,23.1µM*,/,?
N/C(=N\c1nc2c(c(=O)[nH]1)CCC2)Nc1cccc2ccccc12,3.2%,?,-0.7%,?
COC(=O)Cn1c(=NC(=O)c2sc3ccccc3c2Cl)sc2cc(S(N)(=O)=O)ccc21,-3.0%,?,14.1µM*,?
COc1cccc(NC(=O)Cn2nnc(-c3nc(-c4ccccc4)no3)c2N)c1,-5.7%,18.4µM*,-18.5%,?
CCOC(=O)C1(CCOc2ccccc2)CCN(Cc2ccc(OC)c(O)c2)CC1,/,?,-0.1%,16.4µM*
CC(C)CN(/C=N/c1sc2c(c1C#N)CCCCC2)CC(C)C,-2.0%,14.6µM*,-1.9%,20.6µM*
Cc1ccc(S(=O)(=O)N(CC(=O)Nc2cccnc2)c2cccc(Br)c2)cc1,1.5%,16.4µM*,-1.2%,?
Cc1cccc(/C=N/NC(=O)c2cc(C3CC3)nc3ccccc23)n1,2.0%,-17.9%,-1.1%,-8.6%
CCOc1ccc(OCC)c(NC(=O)C2CCCN(c3nc(C)cc(C)n3)C2)c1 (centres undefined),1.0%,20.6µM*,-9.3%,23.1µM*
CCCCC(=O)N(C)c1c(CC)nc2c(OCc3cccc(Cl)c3)cccn12,/,23.1µM*,-0.7%,?
CCCCN(C=O)c1c(CC)nc2ccc(C(=O)NCCCN3CCCC3=O)cn12,/,0.7%,-21.4%,9.5%
CN[C@@H](CCCN=C(N)N)C(=O)N[C@@H](CCCCN)C(=O)N1CCC[C@H]1C(=O)N[C@@H](Cc1c[nH]c2ccccc12)C(=O)N[C@H](C(=O)N[C@H](CC(C)C)C(=O)O)C(C)(C)C,12.8%,/,/,/
